Measurements as given in PubChem BioAssay AID1903 (Southern Research Specialized Biocontainment Screening …, 2009).
Out of some 310,000 compounds screened, about 1,200 (0.39%) were called active. No rule for the calls is given here. The list is a sample of the results. Measured potencies and affinities stand elsewhere.

target: Large T antigen (Simian virus 40) (UniProt P03070); test: SV40 large T antigen inhibitors, biochemical (AID 1903); conditions: SV40 large T antigen ATPase/helicase inhibition assay; at 20 µM; stronger effect = higher value
Sequence (P03070 whole entry, looked up): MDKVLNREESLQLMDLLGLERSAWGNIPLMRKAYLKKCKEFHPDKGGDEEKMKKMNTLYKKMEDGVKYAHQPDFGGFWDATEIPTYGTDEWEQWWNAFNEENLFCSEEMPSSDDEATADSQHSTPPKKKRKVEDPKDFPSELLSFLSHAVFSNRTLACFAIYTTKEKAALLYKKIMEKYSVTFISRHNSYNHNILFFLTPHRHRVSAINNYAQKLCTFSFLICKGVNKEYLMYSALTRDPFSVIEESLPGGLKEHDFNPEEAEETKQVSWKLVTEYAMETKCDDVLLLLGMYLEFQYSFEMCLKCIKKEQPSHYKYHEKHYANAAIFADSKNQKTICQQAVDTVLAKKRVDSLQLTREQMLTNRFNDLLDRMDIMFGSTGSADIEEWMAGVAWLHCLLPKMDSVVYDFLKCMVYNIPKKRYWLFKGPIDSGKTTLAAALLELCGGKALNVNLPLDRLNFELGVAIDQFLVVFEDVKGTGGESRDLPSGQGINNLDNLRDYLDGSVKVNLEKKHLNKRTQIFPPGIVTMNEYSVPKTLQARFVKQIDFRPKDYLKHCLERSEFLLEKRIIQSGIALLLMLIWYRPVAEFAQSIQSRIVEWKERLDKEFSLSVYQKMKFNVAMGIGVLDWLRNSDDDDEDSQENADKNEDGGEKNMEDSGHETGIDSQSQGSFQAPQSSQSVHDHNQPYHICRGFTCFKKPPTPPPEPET

inhibition, inactive:
Cc1ccc(C(=O)N/C(=C\c2sccc2C)C(=O)NCc2ccco2)cc1 7.34%
CC1=NOC(=O)/C1=C\c1ccc(-c2ccc(Cl)cc2Cl)o1 16.7%
COc1ccc(-c2ccc(/C=C3\C(=O)N(c4ccccc4)N=C3c3ccccc3)o2)c([N+](=O)[O-])c1 2.08%
O=C1/C(=C\c2ccc(-c3ccccc3[N+](=O)[O-])o2)C(c2ccccc2)=NN1c1ccccc1 -3.41%
Cc1ccc(C2=NOC(=O)/C2=C\c2ccccc2)cc1 59.5%
O=C(O)/C(=C\c1ccc(-c2ccccc2[N+](=O)[O-])o1)c1ccccc1 10.1%
Cc1ccc(/C=C2\C(=O)ON=C2c2ccccc2)o1 -2.84%
O=C1COc2ccc(C(=O)COC(=O)c3sc4ccccc4c3Cl)cc2N1 7.71%
CCOc1ccc(CN(C)CC(=O)Nc2ccc(N3CCOCC3)cc2)cc1OC 6.36%
CC(NC(=O)c1ccccc1F)c1ccccc1 (stereo unspecified) 3.89%
O=C(NCCNC1CCN(Cc2ccccc2)CC1)c1cccs1 5.49%
O=C1CCCC(=O)C1CS(=O)(=O)c1ccccc1 14.9%
CCOC(=O)N1CCC(=NNc2nc3ccccc3s2)CC1 8.66%
CC1(C)C(=O)Nc2ccccc2N1C(=O)COC(=O)c1ccc(Cl)c(S(=O)(=O)NCc2ccccc2)c1 6.69%
O=C(Nc1ccccc1F)c1ccccc1C(=O)Nc1ccccc1F 14.6%
CCCCn1c(N)c(N(CCC(C)C)C(=O)CC2CCCC2)c(=O)[nH]c1=O 19.1%
COc1ccc(CC(=O)NN2C(=O)c3ccccc3C2=O)cc1 10.8%
O=C(O)Cc1c[nH]c2ccc(O)cc12 29.6%
O=C1c2ccccc2C(=O)N1CCc1c[nH]c2ccccc12 14.9%
O=C1c2ccccc2C(=O)N1CCCc1c[nH]c2ccc(Cl)cc12 8.17%
CC(=O)NCCc1c[nH]c2ccc(OCc3ccccc3)cc12 17%
COc1ccc2[nH]cc(CCNC(C)=O)c2c1 -0.22%
N[C@@H](Cc1c[nH]c2ccc(O)cc12)C(=O)O 20.5%
COc1ccccc1CCN1CCCC(CN(C)C(=O)c2ccc3nc[nH]c3c2)C1 (stereo unspecified) 6.91%
Cc1ccc(C)c(S(=O)(=O)N2CCCOC2CNC(=O)C(=O)NCCCn2ccnc2)c1 (stereo unspecified) 7.3%
Cc1[nH][nH]c(=O)c1C=NCc1cccc(C(F)(F)F)c1 8.38%
CC(=N)c1c(O)c2ccccc2oc1=O 20.4%
O=C(Oc1cccc(Cl)c1)N1CCOCC1 7.93%
NS(=O)(=O)c1ccc(NC(=O)COC(=O)c2cccc(S(=O)(=O)N3CCCC3)c2)cc1 11.7%
Cc1c(NC(=O)c2cccc(-c3cc4ccccc4oc3=O)c2)cccc1-c1nc2ncccc2o1 -0.4%
CCCCNc1nnc(Cc2ccc(Cl)cc2)c(=O)[nH]1 9.41%
O=C(CSc1ccccc1)N1CCCC(Nc2ccccc2)C1 (stereo unspecified) 7.87%
COc1ccc(NC2CCCN(C(=O)CCN3Cc4ccccc4C3=O)C2)cc1 (stereo unspecified) 34.5%
COc1ccc(NC2CCCN(C(=O)CCN3CCCO3)C2)cc1 (stereo unspecified) 23%
COc1ccc(NC2CCCN(C(=O)CCCn3cncn3)C2)cc1OC (stereo unspecified) 33.9%
O=C(CCCn1cncn1)N1CCCC(Nc2ccc(F)cc2)C1 (stereo unspecified) 5.07%
COc1ccc(NC2CCCN(C(=O)CSc3ccncc3)C2)cc1 (stereo unspecified) 31.4%
COc1ccc(S(=O)(=O)Nc2cc(C(=O)NC3CCCCCC3)ccc2N2CCOCC2)cc1 3.07%
CCc1nn(CC(=O)NCCCN2CCCC2=O)c(=O)c2cc3sccc3n12 -4.15%
Cc1ccc(NS(=O)(=O)c2c(C)[nH]c(C)c2C(=O)N2CCCCC2)c(Cl)c1 -2.05%
CCOC(=O)c1ccc(NC(=O)C(=O)NCc2ccccn2)cc1 -2.35%
CC(C)(CC(=O)O)CC(=O)Nc1ccc2c(c1)ncn2CCc1ccccc1 5.95%
NC1=NC(=O)S/C1=C\c1ccc(F)cc1 8.64%
CC(C)(C)c1ccc(/C=C2\SC(=O)N=C2N)cc1 5.32%
CCOc1cc(/C=C2\SC(N)=NC2=O)ccc1O 34.2%
Cc1c(N=C2C(=O)Nc3ccccc32)c(=O)n(-c2ccccc2)n1C 1.2%
Cc1c(N=C2NC(=O)/C(=C/c3cccc([N+](=O)[O-])c3)S2)c(=O)n(-c2ccccc2)n1C 4.3%
COc1ccc(/C=C2/SC(=O)NC2=O)cc1 12.9%
O=C1NC(=O)/C(=C\c2ccc(Cl)nc2)S1 8.29%
COc1ccc(/C=C2\SC(=O)N=C2N)cc1OC 8.84%
CCN(CC)CCSc1nc(O)c(C(C)C)c(=O)[nH]1 14.1%
COC(=O)[C@@H](Cc1c[nH]c2ccccc12)NC(=O)c1cc(=O)[nH]c2ccccc12 2.68%
CCOc1cc(S(=O)(=O)NC2CCCC2)ccc1Cl 2.79%
O=C(NCc1cccs1)C(=O)c1c[nH]c2ccccc12 -25.6%
Cc1occc1-c1nnc(SCC(=O)N2CCOCC2)o1 1.14%
O=S(=O)(Nc1nc2c(s1)CCCC2)c1ccc(Br)cc1 -1.56%
COc1ccc(/C=C(\NC(=O)c2ccccc2)C(=O)OCC2CCCN3CCCCC23)cc1OC (stereo unspecified) -3.64%
COc1ccc(/C=C/C(=O)OCC(=O)Nc2cc(S(=O)(=O)N(C)C)ccc2Cl)cc1 3.97%
COc1cccc(NC(=O)c2ccc(N3C(=O)C4CC=C(C)CC4C3=O)cc2)c1 (stereo unspecified) 7.31%
Cc1cccc(S(=O)(=O)Nc2nc3ccccc3nc2Nc2ccc3c(c2)OCO3)c1 17.6%
Cc1nc2ccc(Br)cc2c2c1CC(CBr)O2 (stereo unspecified) 10.6%
